Test results reported in the supplement of paper PMC13380429.

Tested on: Vero E6 infected with SARS-CoV-2
Assay: inhibition of SARS-CoV-2 cytopathic effect; higher = more antiviral protection, active = above 15
Conditions: 48 h

Measured: inhibition of SARS-CoV-2 cytopathic effect

CC(C)(C)/[N+]([O-])=C/c1ccc(S(=O)(=O)O)cc1S(=O)(=O)O
inactive: 1 nM -1.02% | 8.33 nM -0.15% | 100 nM -0.41% | 833.33 nM 0.47% | 10000 nM 0.8%

CC1(C)Oc2ccc(C#N)cc2[C@@H](N2CCCC2=O)[C@@H]1O [levcromakalim]
inactive: 1 nM 0.65% | 8.33 nM 1.1% | 100 nM 0.31% | 833.33 nM 1.22% | 10000 nM 2.06%

Cc1ncc(-c2ccnc(Nc3ccc(S(C)(=O)=O)cc3)n2)n1C(C)C
inactive: 1 nM 0.38% | 8.33 nM -1.83% | 100 nM -1.95% | 833.33 nM 6.02% | 10000 nM -2.7%

Cc1occc(=O)c1[O-].Cc1occc(=O)c1[O-].[O]=[V+2] [bis(maltolato)oxovanadium(IV)]
inactive: 1 nM 1.28% | 8.33 nM 1.37% | 100 nM 0.44% | 833.33 nM -2.57% | 10000 nM -1.02%
